# Records with an inconclusive call do not appear. A number with no mark means an inactive call. Calls come from the whole dose curve; as a rule, active = well fitted inhibition curve with a large enough effect in the repeat runs; inconclusive = weak or mixed curves; inactive = no such curve, though single readings can be large or run the other way.
# Target: Androgen receptor (Homo sapiens) (UniProt P10275)
# Experiment: qHTS assay to identify small molecule antagonists of the androgen receptor (AR) signaling pathway using the MDA cell line in the presence of 0.5 nM R1881 (AID 1259243); note: nearly all actives have a fitted effect of over 50% in size
# Settings: MDA-kb2 MMTV-luciferase, R1881 0.5 nM, 16 h; series mostly up to 42.5 µM; activity, negative = inhibition: at the top concentration
# Source text: U.S. Tox21 Program National Center for Advancing Translational Sciences [NCATS] NIH Chemical Genomics Center [NCGC] U.S. Environmental Protection Agency [EPA] National Institutes of Environmental Health Sciences [NIEHS] National Toxicology Program [NTP] U.S. Food and Drug Administration [FDA] Tox21 Assay Overview: Androgen receptor (AR) is an important member of the nuclear receptor family. Its signaling plays a critical role in AR-dependent prostate cancer and other androgen related diseases. Considerable attention has been given in the past decades to develop methods to study and screen for the environmental chemicals that have the potential to interfere with metabolic homeostasis, reproduction, developmental and behavioral functions. Therefore AR binding assay for screening androgen antagonists can be used to identify potential endocrine disruptors. MDA-kb2 cells (from ATCC, deposited by Wilson et al.) were used to screen for AR inhibitors against Tox21 compound libraries. These cells are human breast carcinoma cells that were stably transfected with a luciferase reporter gene under control of the MMTV promoter that contains response elements for both androgen receptor (AR) and glucocorticoid receptor (GR). The current screening for identification of AR inhibitors against Tox21 libraries used lower concentration (0.5 nM) of R1881 as a stimulator.
# Tox21 Assay Protocol Summary: MDA-kb2 cells (cells cultured without CO2) were dispensed at 3,000 cells/well in 4 uL of culture medium into white wall/solid-bottom 1536-well plates (Corning Life Sciences, Corning, NY) using a Multidrop Combi (ThermoFisher Scientific, Waltham, MA) dispenser. After the assay plates were incubated at a 37C and 0% CO2 for 5 hr, 23 nL of compounds dissolved in DMSO, positive controls or DMSO only was transferred to the assay plate by a Pintool station (Kalypsys, San Diego, CA). The transfer of compounds was followed by the addition of 1 uL of 0.5 nM (final concentration) agonist (R1881)/culture medium using a Flying Reagent Dispenser (FRD, Aurora Discovery, San Diego, CA). The plates were incubated at 37C and 0% CO2 for 16 hr. For luciferase reporter gene assay, 4 uL of ONE-Glo reagent (Promega Corporation, Madison, WI) was added to each well using the FRD and after 30 min incubation at room temperature luminescence intensity was measured using ViewLux plate reader (PerkinElmer, Shelton, CT).
# % is set by controls: 0 for no effect and ±100 for the full control effect.
# Androgen receptor (Homo sapiens), sequence (P10275 whole entry, looked up): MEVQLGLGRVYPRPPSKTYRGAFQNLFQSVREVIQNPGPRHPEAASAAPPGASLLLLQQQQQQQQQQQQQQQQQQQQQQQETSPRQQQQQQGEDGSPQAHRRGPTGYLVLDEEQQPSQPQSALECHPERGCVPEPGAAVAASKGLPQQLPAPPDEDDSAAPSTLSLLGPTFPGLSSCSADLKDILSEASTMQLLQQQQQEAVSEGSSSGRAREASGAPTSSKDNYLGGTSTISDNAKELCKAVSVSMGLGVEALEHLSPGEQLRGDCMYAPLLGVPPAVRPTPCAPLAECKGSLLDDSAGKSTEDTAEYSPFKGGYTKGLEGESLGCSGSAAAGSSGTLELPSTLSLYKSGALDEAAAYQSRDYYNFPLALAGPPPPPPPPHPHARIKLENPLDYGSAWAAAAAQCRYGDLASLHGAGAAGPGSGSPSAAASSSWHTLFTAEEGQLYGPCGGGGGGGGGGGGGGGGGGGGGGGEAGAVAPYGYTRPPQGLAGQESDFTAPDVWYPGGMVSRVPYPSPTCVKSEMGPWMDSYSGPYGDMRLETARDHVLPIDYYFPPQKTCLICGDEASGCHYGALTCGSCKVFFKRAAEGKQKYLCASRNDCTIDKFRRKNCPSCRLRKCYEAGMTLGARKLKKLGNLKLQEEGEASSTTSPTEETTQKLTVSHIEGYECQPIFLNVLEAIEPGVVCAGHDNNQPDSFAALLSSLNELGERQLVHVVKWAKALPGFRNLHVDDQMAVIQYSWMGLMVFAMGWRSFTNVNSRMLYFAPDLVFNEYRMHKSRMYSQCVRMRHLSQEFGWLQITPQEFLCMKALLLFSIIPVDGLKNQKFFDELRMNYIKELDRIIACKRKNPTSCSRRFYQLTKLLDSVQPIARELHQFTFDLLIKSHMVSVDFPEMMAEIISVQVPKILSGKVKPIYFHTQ
row,Compound,"activity, negative = inhibition"
1,O=c1[nH]c(=O)c2ccccc2o1,1.52%
2,O=C(CN1CCN(Cc2ccc3c(c2)OCO3)CC1)N1c2ccccc2Sc2ccccc21,-0.943%
3,CCCOCCOCCOCCO,-5.51% [at 92.4 µM]
4,Cn1c(=O)c2c(ncn2CC2OCCO2)n(C)c1=O,-7.92%
5,Cc1ncc([N+](=O)[O-])n1CC(O)CCl (centres undefined),0.249%
6,Nc1ccc(S(=O)(=O)Nc2ccccn2)cc1,9.39%
7,CCC(C)(C)C1CCC(=O)CC1,-3.28% [at 92.4 µM]
8,OC(CCN1CCCCC1)(c1ccccc1)c1ccccc1,4.06%
9,CCN(CC)C(=O)C1CN2CCc3cc(OC)c(OC)cc3C2CC1OC(C)=O (centres undefined),-7.65%
10,COc1cc([N+](=O)[O-])ccc1N,-19.5% [at 92.4 µM]
11,CCCCCCCCCCCCCCCCCCN(C)C,14.9%
12,COc1cccc2sc(N)nc12,39.1% [at 92.4 µM]
13,CCCCC(CC)CNC(=O)CC(C)OC(=O)CCC(=O)O (centres undefined),8.55%
14,CN[C@@H]1[C@H](O)[C@H](NC)[C@H]2O[C@@]3(O)C(=O)C[C@@H](C)O[C@H]3O[C@@H]2[C@H]1O,34.9%
15,CC(=O)OC(C(=O)c1ccccc1)c1ccccc1 (centres undefined),-15.1% [at 92.4 µM]
16,Nc1cc(C(=O)O)ccc1Cl,0.0256% [at 92.4 µM]
17,CC(=O)N1CCN(c2ccc(O)cc2)CC1,6.4%
18,COc1ccc(/C=N/NC(=O)c2ccncc2)cc1OC,4.32%
19,C=CCCCCCCCCCCC,5.11% [at 8.39 µM]
20,O=C(O)c1ccc(OCCN2CCCCC2)cc1,0.581%

row,Compound,"activity, negative = inhibition"
1,CCCCCCCCCCCCCC(=O)OC,4.7% [at 92.4 µM]
2,O=C1OC(=O)c2cc(Oc3ccc4c(c3)C(=O)OC4=O)ccc21,0.541% [at 92.4 µM]
3,O=C(O)c1ccccc1C(=O)OCc1ccccc1,24.5% [at 92.4 µM]
4,CCNC(=O)/C=C/c1cccc(Br)c1,1.25%
5,O=CN1CCOCC1,-10.1% [at 92.4 µM]
6,CCCCCCCCCCC,9.27% [at 92.4 µM]
7,NCCc1ccn[nH]1,24.7%
8,CC(=O)OC[C@H]1O[C@@H](OC(C)=O)[C@H](OC(C)=O)[C@@H]1OC(C)=O,0.87%
9,O=C(O)c1ccccc1C(=O)Nc1ccc(S(=O)(=O)Nc2nccs2)cc1,-4.22%
10,CNC(=O)NC,-4.49% [at 92.4 µM]
11,O=S(=O)(O)SSS(=O)(=O)O,0.543% [at 92.4 µM]
12,CCCCCCCCCCCCCCCCI,3.86% [at 19 µM]
13,CC(C)COC(=O)COc1ccc(Cl)cc1Cl,0.65% [at 92.4 µM]
14,C=CCOCC(O)CCl (centres undefined),-2.53% [at 92.4 µM]
15,CCCCC[Si](OCC)(OCC)OCC,3.02% [at 92.4 µM]
16,Nc1ccnc(=O)[nH]1,-8.05% [at 92.4 µM]
17,COC(OC)C(C)c1ccccc1 (centres undefined),6.17% [at 92.4 µM]
18,COCC(=O)Nc1c(I)c(C(=O)NCC(O)CO)c(I)c(C(=O)N(C)CC(O)CO)c1I (centres undefined),10.2%
19,Cc1nc2n(c(=O)c1CCN1CCC(C(=O)c3ccc(F)cc3)CC1)CCS2,-24.5%

# Reference: PubChem BioAssay (Tox21)
